{
  "source": "PubChem BioAssay (NCI)",
  "note": "The panel holds about 83,000 compounds, 20% with a hit somewhere; the sample as a whole holds those more often.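 The endpoint reported here, percent growth, reads 100 for growth as untreated, 0 for no net growth and -100 for all cells dead.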 Unmarked numbers belong to inactive results. Calls of active or inactive are those of the source. Rule for the calls: active = growth percent below 10; inactive = the rest.",
  "data": [
    {"test_system": "HL-60(TB) leukemia", "experiment": "NCI-60 one-dose screen, 48 h (100 = growth as untreated, 0 = no growth, -100 = all killed)", "settings": "10 µM unless noted", "values": [
      {"smiles": "O=C(O)COc1ccc(OCC(=O)O)cc1", "growth": "-1.78% (active)"},
      {"smiles": "N#Cc1c(-c2ccc(Cl)cc2)nc(NN=Cc2ccco2)nc1N1CCOCC1", "growth": "108%"},
      {"smiles": "O=C1CCCC=CC[C@H]2C=C(Cl)C(=O)C2=CC[C@H](CCCCC(F)(F)F)OC(=O)CCCC=CC[C@H]2C=C(Cl)C(=O)C2=CC[C@H](CCCCC(F)(F)F)OC(=O)CCCC=CC[C@H]2C=C(Cl)C(=O)C2=CC[C@H](CCCCC(F)(F)F)O1", "growth": "27.6% [6.25 µM]"}
    ]}
  ]
}
